High-throughput results: PubChem BioAssay, National Center for Advancing Translational Sciences (NCATS)
TDP1 inh: inhibitors of human tyrosyl-DNA phosphodiesterase TDP1; Q9NUW8; Potency, µM (series often up to 130 µM), actives largely listed as inhibitors; recombinant TDP1, AlphaScreen DNA substrate cleavage; 350,000 tested, 0.28% active; note: nearly all actives have a fitted effect of over 40% in size
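Here, a 5' biotin and 3' phosphotyrosine-FITC DNA oligonucleotide reports Tdp1 activity: intact substrate bridges AlphaScreen beads, while cleavage leaves a 3' phosphate and drops signal. All incubations at room temperature.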
DT40 TDP1 CPT: DT40-hTDP1 cell growth loss with CPT; Potency, µM (highest dose often 46.2 µM), actives largely listed as inhibitors; 420,000 tested, 12% active; chicken DT40 Tdp1-/-;hTDP1 cells + 20 nM CPT, ATP luminescence, 48 h; note: nearly all actives have a fitted effect of over 55% in size
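Chicken DT40 Tdp1-/- cells stably complemented with human TDP1 were seeded at 400 cells/well in medium containing 20 nM camptothecin, exposed to pin-transferred compounds, and grown at 37 °C for at least 48 hr. Viability was read as ATP luminescence.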
DT40 TDP1 no CPT: qHTS for Inhibitors of human tyrosyl-DNA phosphodiesterase 1 (TDP1): qHTS in cells in absence of CPT | DT40 Tdp1-/- hTDP1 cells, no CPT, ATP luminescence, 48 h | Potency, µM (titrated, usually from 46.2 µM), actives largely listed as inhibitors | 420,000 tested, 15% active | AID 686978, 2013; note: nearly all actives have a fitted effect of over 55% in size
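No-CPT arm: Tdp1-/-;hTDP1 DT40 cells (400/well) plus compounds, incubated ≥48 hr at 37 °C. Readout CellTiter-Glo luminescence.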
ClpP mod: qHTS Assay for Activators of ClpP | ATP-dependent Clp protease proteolytic subunit (Bacillus subtilis (strain 168)), P80244 | purified B. subtilis ClpP, FRET peptide cleavage, 20 min | Potency, µM (doses to about 57.5 µM) | 340,000 tested, 1.9% active; active = well fitted falling curve with a large enough effect; inconclusive = small, poorly fitted or top-dose-only effect; inactive = no such curve, though single readings can be large or run the other way; note: the source files actives as falling curves though it sought activators and does not explain the sign; nearly all actives have a fitted effect of over 65% in size
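Buffer: 100 mM Tris/HCl pH8, 100 mM KCl, 0.05% low protease BSA, 2.5% glycerol, 0.01% Tween-20. ClpP 10 microg/mL final; 20 min RT; delta FRET normalized to ADEP and DMSO controls.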
Hits are given with their value; - = inactive; ? = inconclusive; . = not tested or not shown; ! = not confirmed by another sample; [ ] = another dose, or the depositor's remark. The list is not random: actives were taken first. Their share in the collection is about 17%. Unless noted, calls come from the whole dose curve; as a rule, active = well fitted curve in the direction sought with a large enough effect; inconclusive = small, poorly fitted or top-dose-only effect, or another doubt; inactive = no such curve, though single readings can be large; an effect the other way counts as inactive or inconclusive.

SMILES	TDP1 inh	DT40 TDP1 CPT	DT40 TDP1 no CPT	ClpP mod
COc1ccc(N/C=C(\C#N)c2nc3ccccc3n2C)c(OC)c1	-	?	23µM	-
COc1ccccc1-c1ccc(SCC(=O)NCCc2ccccc2)nn1	-	?	23µM	-
O=C(/C=C/c1ccccc1)c1ccc2c(c1)OCO2	.	18.4µM	?	-
COC(=O)[C@@]1(Cc2ccc(OC)cc2)[C@H]2c3cc(C(=O)N4CCCC4)n(Cc4cc(F)c(F)c(F)c4)c3C[C@H]2CN1C(=O)c1ccccc1	-	.	.	.
CC(=O)Nc1cc(-c2cccc(C(=O)NCCN(C)C)c2)cn2c(-c3ccccc3)cnc12	.	?	?	-
COc1ccc(C(=O)c2oc3ccc(OC)cc3c2NC(C)=O)cc1	-	-	-	.
Cc1ccc(NC(=O)COC(=O)C2CCC(=O)N2)c([N+](=O)[O-])c1 (stereo unspecified)	-	-	-	-
O=C(COc1ccccc1Cl)Nc1nnc(S(=O)(=O)N2CCCCCC2)s1	-	?	?	-
O=C(CN1C(=O)C2C3C=CC(C4CC34)C2C1=O)NCc1ccco1 (stereo unspecified)	-	-	-	.
Cc1cc(=O)n(CC(=O)N2CCCc3ccccc32)c2c1c(C)nn2-c1cccc(F)c1	-	16.4µM	?	-
Cc1ccc(-c2cc(-c3ccc(F)cc3)nc(N)c2C#N)o1	-	?	18µM	?
CCOC(=S)SCC(=O)N1CCc2cc(OC)c(OC)cc2C1C1C(=O)CC(C)(C)CC1=O (stereo unspecified)	-	-	-	.
CN1C(=O)Cc2cc(S(=O)(=O)CCC(=O)N3CCN(c4ccccc4F)CC3)ccc21	-	?	-	-
COC(=O)c1ccccc1NC(=O)CCn1nc(C)c2c(C)n(-c3ccccc3)nc2c1=O	-	-	-	?
CCOc1ncccc1C(=O)NCc1ccccc1	-	.	.	.
COc1ccc(OC)c(NC(=O)Cc2nn(C)c(=O)c3ccccc23)c1	-	16µM	16µM	-
O=C(/C=C/c1ccccc1[N+](=O)[O-])N1CCCCC1	-	?	-	-
CC(=O)c1cccc(NC(=O)COc2ccccc2)c1	-	?	-	-
CN(C)c1ccc(C(CNC(=O)c2ccccc2F)N2CCc3ccccc32)cc1 (stereo unspecified)	-	10µM	?	-
CN[C@H]1[C@@H](O[C@@H]2[C@H](O[C@@H]3[C@@H](O)[C@@H](O)[C@@H](N=C(N)N)[C@@H](O)[C@@H]3N=C(N)N)O[C@H](C)[C@@]2(O)C=O)O[C@@H](CO)[C@@H](O)[C@H]1O	-[21 µM]	.	.	.
CC/C(C)=N/Nc1cccc([N+](=O)[O-])c1	-	-	-	-
Nc1nc2ncccn2c1-c1ccc(F)cc1	.	-	-	-
CC(=O)Nc1cccc(-c2cc(NC=O)c3ncc(-c4ccc(C(C)=O)cc4)n3c2)c1	.	?	16µM	-
COc1cccc(-c2cc(C(=O)NCc3ccco3)c3ccccc3n2)c1	.	12µM	?	.
C/C(=N\Nc1nc(Cl)c(Cl)cc1Cl)c1ccc(S(=O)(=O)NCc2ccco2)cc1	-	?	21µM	-
SMILES	TDP1 inh	DT40 TDP1 CPT	DT40 TDP1 no CPT	ClpP mod
COc1ccc(C2Nc3ccccc3C(=O)N2Cc2ccccc2)cc1COc1ccc(C#N)cc1 (stereo unspecified)	-	.	.	.
CCN=c1scc(C)n1/N=C/c1ccc(O)c(O)c1O	-	14.6µM	7.31µM	-
COc1cccc(OC)c1C(=O)Nc1cc(C)nn1-c1nc2ccccc2[nH]1	-	16µM	9.2µM	-
Cc1ccc(S(=O)(=O)N(CC(=O)Nc2cccc(N(C)S(C)(=O)=O)c2)c2ccc(Cl)c(Cl)c2)cc1	-	21µM	23µM	-
CCC1=Nc2cc(C(=O)NCCCOC)ccc2Sc2ccccc21	-	1.5µM	1.2µM	-
CCCN1C(=O)/C(=C/c2cc(C)n(C)c2C)SC1=Nc1ccc(OC)cc1	-	13µM	9.2µM	-
COc1ccccc1C(=O)NCCOc1ccc(C(C)(C)C)cc1	-	?	20.6µM	-
CC(C)OC(=O)/C(C#N)=C/c1cn(C)c2ccccc12	-	-	-	.
CCOc1ccccc1NC(=O)Cn1c(=O)n(-c2ccc(Cl)cc2)c(=O)c2oc3ccccc3c21	-	-	-	-
COc1ccc(CC2(CO)CCN(Cc3cc4ccccc4o3)CC2)cc1	-	16µM	16µM	.
COc1ccc(OC)c(NC(=O)COc2coc(CN3CCCc4ccccc43)cc2=O)c1	-	?	?	-
O=C(CCn1c(=O)[nH]c2ccsc2c1=O)N1CCN(c2ccc([N+](=O)[O-])cc2)CC1	-	16µM	?	.
CC(=O)OC[C@@H]1O[C@H](C/C=N\O[C@@H](C)CN2CCCCc3nc(C)c(C)cc32)C=C[C@@H]1OC(C)=O	-[21 µM]	.	.	.
CCOc1ccc2nc(Cl)c(/C=C/C(=O)c3ccco3)cc2c1	-	10.3µM	14.6µM	-
O=C(COc1ccc2ccccc2c1)NCCn1ccc2ccccc21	-	?	20.6µM	-
Cc1c2cnn(-c3ccccc3)c(=O)c2c(C)n1CC(=O)N1CCN(c2cccc(Cl)c2)CC1	-	18.4µM	13µM	-
CC(C)(CO)NCc1cccc(OCc2ccc(Cl)cc2)c1	-	?	?	-
COc1ccc(S(=O)(=O)NCC(c2ccc(N(C)C)cc2)N2CCOCC2)cc1 (stereo unspecified)	-	-	-	?
Cn1ncc2c(N3CCN(c4ccccc4F)CC3)ncnc21	-	?	23.1µM	-
CCN(Cc1nc2cc(Cl)ccc2c(=O)[nH]1)C(=O)c1cccc(NC(=O)c2cccs2)c1	-	?	?	-
COc1ccc2nc(C)cc(SCC(=O)N/N=C/c3cccc4ccccc34)c2c1	-	7.1µM	13µM	?
CCN(Cc1ccccc1)C(=O)Cn1c(=O)n(CC(=O)N2CCCCC2)c(=O)c2sccc21	-	-	-	-
COc1ccc(C(=O)CNc2ccccc2CO)cc1	-	-	-	.
c1ccc(Cn2nnnc2C(c2cccs2)N2CCCCCC2)cc1 (stereo unspecified)	-	-	-	-
Cc1ccc(OCc2ccc(C#N)cc2)c(C(=O)c2cc(C#N)c(=O)n(C3CC3)c2)c1	-	-	-	-
COc1ccc(/C=C/C(=O)NC(=S)NNC(=O)Cc2cccs2)cc1	-	21µM	?	-
COc1ccc2c(c1)-c1nc(NC(=O)c3ccc(OC)c(Br)c3)sc1CC2	-	?	8.2µM	-
COC(=O)C[C@H]1CC[C@H](NC(=O)c2cccc(F)c2)[C@@H](CO)O1	.	-	-	-
CCCOc1ccc(CNC(=O)C2CCN(C(=O)N3CCOc4ccccc43)CC2)cc1	.	20.6µM	?	-
